Reference: PubChem BioAssay
Activity calls are given as the source filed them.

What was measured:
[1] = system: PRMT1 (protein arginine N-methyltransferase 1); assay: PRMT1 binders on small-molecule microarrays, primary screen, biochemical, small-molecule microarray, 635 nm fluorescence (AID 1088); conditions: small-molecule microarray binding, higher = more signal;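 also: binding of Prmt1 protein to compounds spotted on small-molecule microarray slides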
[2] = yeast growth modulation, basal conditions, primary screen, YJM789 clinical isolate, OD600, 24 h (AID 1089);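 also: growth of clinical yeast isolate S. cerevisiae YJM 789 seeded 1000 cells per well; test concentration not given here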; conditions: S. cerevisiae YJM789 growth, higher = more signal, called active from +8 up or from −8 down
[3] = fission yeast growth modulation, primary screen, strain 972, OD600, 24 h, no modulator (AID 1090);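 also: basal condition with compound alone and no growth modifier present; test concentration not given here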; conditions: S. pombe 972 growth, higher = more signal, called active from +8 up or from −8 down
[4] = S. cerevisiae growth modulation with rapamycin, primary screen, strain BY4716, OD600, 96 h (AID 1091); conditions: higher = more signal, called active from +8 up or from −8 down; also: test concentration not given here
[5] = biological target: Torsin-1A-interacting protein 2 (Homo sapiens) (UniProt Q8NFQ8); assay: LULL1 binders on small-molecule microarray, primary screen, cell lysate, human LULL1 lysate, 635/667 nm fluorescence (AID 1092); conditions: hLULL1 lysate binding, 635 nm fluorescence, higher = more signal;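 also: probe is lysate of COS7 cells overexpressing human LULL1; score merges per-feature 667 nm fluorescence with signal-to-noise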
[6] = E. coli growth modulation, two-sided OD650, primary screen, E. coli filamentation project, strain DRC41, 24 h (AID 1093); conditions: OD650, 24 h, higher = more signal, called active from +8 up or from −8 down;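 also: MC1000 strain lacking acrAB efflux and sulA so SOS filamentation is blocked; test concentration not given here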
[7] = small-molecule microarray binders of probe aLefty2, primary screen, biochemical, biotinylated probe, 635/667 nm fluorescence (AID 1094); conditions: higher = more signal;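 also: score merges spot fluorescence near 667 nm with spot signal-to-noise ratio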
[8] = system: Noggin (protein binding on small-molecule microarray); assay: Noggin binders on small-molecule microarray, primary screen, biochemical, 635/667 nm fluorescence (AID 1095); conditions: 635 nm fluorescence, higher = more signal;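 also: score merges 667 nm feature fluorescence with signal to noise over triplicate slides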
[9] = biological target: Neurogenic locus notch homolog protein 3 (Homo sapiens) (UniProt Q9UM47); assay: NOTCH3 binders on small-molecule microarray, primary screen, biochemical, 635/667 nm fluorescence (AID 1096); conditions: NOTCH3 binding, 635 nm fluorescence, higher = more signal
[10] = small-molecule microarray binders of probe aEGFR, primary screen, biochemical, biotinylated probe, 635/667 nm fluorescence (AID 1097); conditions: higher = more signal;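 also: probe is a biotinylated anti-EGFR antibody binding compounds printed on slides; score combines fluorescence near 667 nm and signal to noise of each spot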
[11] = system: Plasmodium falciparum Sir2 (PF13_0152, Sir2A); assay: pfSir2 binders on small-molecule microarrays, primary screen, biochemical, small-molecule microarray, 635 nm fluorescence (AID 1098); conditions: small-molecule microarray binding, fluorescence 635 nm; higher = more signal;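 also: score merges spot fluorescence intensity with its signal-to-noise ratio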
[12] = small-molecule microarray binders of probe aDKK1, primary screen, biochemical, biotinylated probe, 635/667 nm fluorescence (AID 1099); conditions: higher = more signal;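 also: score merges 667nm spot fluorescence with signal to noise across triplicate slides; reference of the scale not given here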
[13] = small-molecule microarray binders of probe aCHRDL2, primary screen, biochemical, biotinylated probe, 635/667 nm fluorescence (AID 1100); conditions: higher = more signal
[14] = splicing luciferase reporter signal modulators, primary screen, spliceosome inhibition project, cell-based, HEK293, splice +/- reporter (AID 1101); conditions: luminescence, 24 h, higher = more signal, called active from +8 up or from −8 down;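 also: HEK293 cells carrying a splicing-competent luciferase reporter gene; test concentration not given here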
[15] = biological target: Fibroblast growth factor 10 (Homo sapiens) (UniProt O15520); assay: FGF10 binders on small-molecule microarrays, primary screen, biochemical, small-molecule microarray, 635 nm fluorescence (AID 1102); conditions: FGF10 binding, fluorescence 635 nm, higher = more signal
[16] = system: glycogen synthase kinase-3 (GSK3A per assay name; protocol says GSK3B); assay: GSK3 binders on small-molecule microarrays, primary screen, biochemical, small-molecule microarray, 635 nm fluorescence, GSK3A (AID 1103); conditions: small-molecule microarray binding, fluorescence 635 nm; higher = more signal; also: the record names both GSK3A and GSK3B
[17] = biological target: Epidermal growth factor receptor (Homo sapiens) (UniProt P00533); assay: EGFR binders on small-molecule microarrays, primary screen, biochemical, small-molecule microarray, 635 nm fluorescence (AID 1104); conditions: EGFR binding, higher = more signal;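 also: score merges 667 nm emission intensity with spot signal to noise over triplicate slides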
[18] = biological target: Follistatin-related protein 3 (Homo sapiens) (UniProt O95633); assay: FSTL3 binders on small-molecule microarrays, primary screen, biochemical, small-molecule microarray, 635 nm fluorescence (AID 1105); conditions: FSTL3 binding, higher = more signal;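 also: score merges emission near 667 nm and signal to noise per printed spot across three slides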
[19] = biological target: Dickkopf-related protein 1 (Homo sapiens) (UniProt O94907); assay: DKK1 binders on small-molecule microarrays, primary screen, biochemical, small-molecule microarray, 635 nm fluorescence scan (AID 1106); conditions: DKK1 binding, higher = more signal;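 also: score merges emission near 667 nm with signal to noise over three replicate slides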
[20] = system: Inhibin beta A chain (activin A); assay: INHBA (activin A) binders on microarrays, primary screen, biochemical, small-molecule microarray, 635 nm fluorescence scan (AID 1107); conditions: small-molecule microarray binding, higher = more signal;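 also: mouse activin A protein probed at 4.33 µg/mL on printed slides; score merges bound-protein fluorescence near 667 nm with spot signal-to-noise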

Torsin-1A-interacting protein 2 (Homo sapiens), sequence (Q8NFQ8 whole entry, looked up): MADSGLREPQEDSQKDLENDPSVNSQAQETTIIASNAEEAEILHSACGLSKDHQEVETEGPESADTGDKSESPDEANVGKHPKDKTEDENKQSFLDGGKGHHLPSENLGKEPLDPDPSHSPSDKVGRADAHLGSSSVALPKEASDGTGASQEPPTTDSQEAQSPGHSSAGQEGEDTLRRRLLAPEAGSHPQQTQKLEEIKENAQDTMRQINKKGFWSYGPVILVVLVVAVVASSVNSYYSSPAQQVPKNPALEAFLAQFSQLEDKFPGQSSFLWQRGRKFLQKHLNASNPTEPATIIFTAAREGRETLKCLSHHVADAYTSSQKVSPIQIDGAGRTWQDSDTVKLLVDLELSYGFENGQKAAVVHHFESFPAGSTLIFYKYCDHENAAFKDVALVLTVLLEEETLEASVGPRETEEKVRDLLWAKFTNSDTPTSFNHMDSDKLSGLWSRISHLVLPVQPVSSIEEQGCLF
Dickkopf-related protein 1 (Homo sapiens), sequence (O94907 whole entry, looked up): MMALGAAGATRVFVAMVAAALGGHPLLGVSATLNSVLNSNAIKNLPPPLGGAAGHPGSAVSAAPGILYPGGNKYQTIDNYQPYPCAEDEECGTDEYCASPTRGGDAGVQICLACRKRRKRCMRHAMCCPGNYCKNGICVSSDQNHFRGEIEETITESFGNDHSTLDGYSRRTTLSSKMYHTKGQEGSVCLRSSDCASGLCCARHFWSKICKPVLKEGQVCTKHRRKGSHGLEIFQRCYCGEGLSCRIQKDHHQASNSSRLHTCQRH
Fibroblast growth factor 10 (Homo sapiens), sequence (O15520 whole entry, looked up): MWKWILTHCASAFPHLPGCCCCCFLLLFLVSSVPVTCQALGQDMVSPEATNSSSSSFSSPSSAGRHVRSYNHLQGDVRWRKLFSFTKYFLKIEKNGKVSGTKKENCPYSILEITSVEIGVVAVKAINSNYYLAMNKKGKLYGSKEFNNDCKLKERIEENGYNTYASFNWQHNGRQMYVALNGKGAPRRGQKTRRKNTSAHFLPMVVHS
Epidermal growth factor receptor (Homo sapiens), sequence (P00533 whole entry, looked up): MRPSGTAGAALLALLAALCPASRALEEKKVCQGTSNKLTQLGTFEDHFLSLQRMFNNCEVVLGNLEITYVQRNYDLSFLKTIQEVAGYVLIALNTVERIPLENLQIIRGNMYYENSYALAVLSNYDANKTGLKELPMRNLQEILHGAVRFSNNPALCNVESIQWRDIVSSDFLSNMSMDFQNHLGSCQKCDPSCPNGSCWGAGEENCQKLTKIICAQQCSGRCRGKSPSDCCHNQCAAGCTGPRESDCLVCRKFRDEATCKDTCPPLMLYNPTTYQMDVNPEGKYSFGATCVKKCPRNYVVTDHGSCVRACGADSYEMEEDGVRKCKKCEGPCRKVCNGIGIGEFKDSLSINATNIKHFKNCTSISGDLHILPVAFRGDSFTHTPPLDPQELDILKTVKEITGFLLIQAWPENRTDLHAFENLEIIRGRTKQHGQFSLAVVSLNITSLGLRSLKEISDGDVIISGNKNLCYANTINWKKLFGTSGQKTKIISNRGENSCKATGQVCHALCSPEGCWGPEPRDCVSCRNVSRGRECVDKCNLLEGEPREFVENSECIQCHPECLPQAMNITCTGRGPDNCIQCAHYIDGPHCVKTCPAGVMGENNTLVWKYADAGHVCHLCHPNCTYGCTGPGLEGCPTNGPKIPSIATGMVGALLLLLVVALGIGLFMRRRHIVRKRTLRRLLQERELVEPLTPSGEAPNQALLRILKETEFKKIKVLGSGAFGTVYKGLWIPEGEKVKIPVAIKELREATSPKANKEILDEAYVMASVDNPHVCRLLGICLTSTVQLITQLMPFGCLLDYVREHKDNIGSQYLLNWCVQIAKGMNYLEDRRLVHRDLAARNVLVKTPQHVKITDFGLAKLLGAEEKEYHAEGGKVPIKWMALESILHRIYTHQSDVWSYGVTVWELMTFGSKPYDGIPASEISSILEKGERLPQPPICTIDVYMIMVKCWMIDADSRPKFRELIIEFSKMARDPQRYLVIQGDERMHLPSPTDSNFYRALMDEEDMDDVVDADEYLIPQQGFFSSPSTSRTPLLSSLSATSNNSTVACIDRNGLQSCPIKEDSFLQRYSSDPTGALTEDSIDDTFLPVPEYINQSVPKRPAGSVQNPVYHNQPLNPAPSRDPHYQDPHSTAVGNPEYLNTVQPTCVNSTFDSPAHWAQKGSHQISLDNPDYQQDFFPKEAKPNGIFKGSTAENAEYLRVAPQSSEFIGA
Neurogenic locus notch homolog protein 3 (Homo sapiens), sequence (Q9UM47 whole entry, looked up): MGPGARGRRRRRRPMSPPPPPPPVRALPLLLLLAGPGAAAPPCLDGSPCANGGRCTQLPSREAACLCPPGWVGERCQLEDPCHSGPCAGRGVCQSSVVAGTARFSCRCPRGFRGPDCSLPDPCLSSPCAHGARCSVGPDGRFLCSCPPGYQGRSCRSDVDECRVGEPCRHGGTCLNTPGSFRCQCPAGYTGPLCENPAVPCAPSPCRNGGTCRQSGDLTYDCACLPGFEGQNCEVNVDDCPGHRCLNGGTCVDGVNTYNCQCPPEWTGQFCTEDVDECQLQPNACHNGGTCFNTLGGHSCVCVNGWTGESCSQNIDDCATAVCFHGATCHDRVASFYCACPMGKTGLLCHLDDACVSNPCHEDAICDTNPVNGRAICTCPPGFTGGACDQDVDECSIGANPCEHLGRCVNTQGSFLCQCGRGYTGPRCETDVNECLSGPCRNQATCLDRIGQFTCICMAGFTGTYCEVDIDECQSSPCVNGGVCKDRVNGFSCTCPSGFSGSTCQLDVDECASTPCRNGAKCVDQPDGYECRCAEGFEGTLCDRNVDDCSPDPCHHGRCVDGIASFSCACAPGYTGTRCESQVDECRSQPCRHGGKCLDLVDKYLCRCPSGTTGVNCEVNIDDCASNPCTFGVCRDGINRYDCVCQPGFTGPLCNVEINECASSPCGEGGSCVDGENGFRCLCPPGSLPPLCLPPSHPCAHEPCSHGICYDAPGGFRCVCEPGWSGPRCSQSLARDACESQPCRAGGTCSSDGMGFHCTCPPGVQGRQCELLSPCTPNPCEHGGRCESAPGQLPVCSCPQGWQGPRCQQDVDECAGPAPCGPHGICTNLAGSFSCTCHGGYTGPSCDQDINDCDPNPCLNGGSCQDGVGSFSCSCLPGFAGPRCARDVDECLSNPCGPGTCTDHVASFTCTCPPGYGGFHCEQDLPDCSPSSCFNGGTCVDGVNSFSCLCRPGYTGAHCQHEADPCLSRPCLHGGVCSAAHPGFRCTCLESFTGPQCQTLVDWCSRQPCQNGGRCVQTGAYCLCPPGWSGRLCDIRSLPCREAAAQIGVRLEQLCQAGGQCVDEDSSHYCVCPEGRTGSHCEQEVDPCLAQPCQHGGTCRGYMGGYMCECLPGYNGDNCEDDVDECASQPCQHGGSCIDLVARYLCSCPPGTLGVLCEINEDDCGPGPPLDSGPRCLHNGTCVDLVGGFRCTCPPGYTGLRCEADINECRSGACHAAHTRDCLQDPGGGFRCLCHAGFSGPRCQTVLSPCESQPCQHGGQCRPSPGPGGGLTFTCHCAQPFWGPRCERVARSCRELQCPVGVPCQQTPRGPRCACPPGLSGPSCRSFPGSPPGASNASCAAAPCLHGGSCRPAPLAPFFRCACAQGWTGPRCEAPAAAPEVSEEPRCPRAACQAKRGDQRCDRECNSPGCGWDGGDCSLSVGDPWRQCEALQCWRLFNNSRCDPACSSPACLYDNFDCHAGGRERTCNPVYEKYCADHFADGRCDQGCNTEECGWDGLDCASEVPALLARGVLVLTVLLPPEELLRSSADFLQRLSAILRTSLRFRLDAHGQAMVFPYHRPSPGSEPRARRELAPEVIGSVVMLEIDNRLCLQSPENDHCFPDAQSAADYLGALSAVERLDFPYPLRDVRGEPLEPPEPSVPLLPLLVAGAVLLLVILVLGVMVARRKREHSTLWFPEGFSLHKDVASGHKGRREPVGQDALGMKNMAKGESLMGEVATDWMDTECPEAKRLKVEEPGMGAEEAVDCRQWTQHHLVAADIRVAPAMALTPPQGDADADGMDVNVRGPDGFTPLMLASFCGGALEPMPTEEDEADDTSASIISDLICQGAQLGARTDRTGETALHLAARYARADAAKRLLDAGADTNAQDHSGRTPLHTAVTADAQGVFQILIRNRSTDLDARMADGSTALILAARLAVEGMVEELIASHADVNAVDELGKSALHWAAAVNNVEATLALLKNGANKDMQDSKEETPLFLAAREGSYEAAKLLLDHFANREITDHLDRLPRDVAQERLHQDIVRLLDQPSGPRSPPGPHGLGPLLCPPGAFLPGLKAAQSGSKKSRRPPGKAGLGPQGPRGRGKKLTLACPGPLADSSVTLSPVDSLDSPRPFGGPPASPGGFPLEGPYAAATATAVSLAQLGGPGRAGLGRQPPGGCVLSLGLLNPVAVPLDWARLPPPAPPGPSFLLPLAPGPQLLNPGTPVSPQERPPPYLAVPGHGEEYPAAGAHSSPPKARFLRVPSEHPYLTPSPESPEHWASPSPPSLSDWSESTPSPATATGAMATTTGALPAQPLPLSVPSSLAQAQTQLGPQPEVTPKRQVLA
Follistatin-related protein 3 (Homo sapiens), sequence (O95633 whole entry, looked up): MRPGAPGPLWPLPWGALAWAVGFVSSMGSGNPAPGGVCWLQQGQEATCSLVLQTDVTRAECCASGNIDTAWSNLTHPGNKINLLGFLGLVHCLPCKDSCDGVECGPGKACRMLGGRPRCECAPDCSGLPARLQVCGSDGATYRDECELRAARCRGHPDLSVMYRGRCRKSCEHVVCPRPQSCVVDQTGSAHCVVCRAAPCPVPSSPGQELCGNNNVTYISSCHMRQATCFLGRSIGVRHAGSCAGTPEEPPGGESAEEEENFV

SMILES	composite z-score [1]	z-score [2]	z-score [3]	z-score [4]	composite z-score [5]	z-score [6]	composite z-score [7]	composite z-score [8]	composite z-score [9]	composite z-score [10]	composite z-score [11]	composite z-score [12]	composite z-score [13]	z-score [14]	composite z-score [15]	composite z-score [16]	composite z-score [17]	composite z-score [18]	composite z-score [19]	composite z-score [20]
CC(=O)n1cc(C(O)C2C=CC3C(=O)NC(=O)C3N2Nc2ccccn2)c2ccccc21 (stereo not given)	0.553	0.505 (inactive)	0.777 (inactive)	0.171 (inactive)	0.134	-0.965 (inactive)	-0.0594	0.187	0.375	-0.0084	0.452	-0.0908	0.0413	2.28 (inactive)	0.168	0.0973	0.523	0.225	0.339	0.709
COc1cc2c(cc1O)C=[N+](Cc1cc3c(cc1Br)OCO3)CC2	0.168	0.213 (inactive)	-9.96 (active)	-0.208 (inactive)	0.379	-1.52 (inactive)	-0.0285	-0.833	-0.223	-0.188	1.73	0.0055	0.591	-0.244 (inactive)	-0.445	-1.06	-0.486	-1.04	-1.05	0.655
COC(=O)C[C@H]1O[C@@H](CCc2ccccc2)[C@@H](C)[C@@H]1[Si](C)(C)c1ccc(OC)cc1	-0.604	0.425 (inactive)	-0.412 (inactive)	0.797 (inactive)	-0.722	-0.67 (inactive)	-0.253	-0.263	-0.311	-0.206	-1.04	-0.0884	-0.149	0.0234 (inactive)	-0.587	-1.04	0.239	-0.232	0.149	0.0026
CCN(CC)c1ccc(N2CC=CC34O[C@@H]5C=CCOC(=O)[C@@H]5[C@H]3C(=O)N(CCCCCCO)[C@@H]4C2=O)cc1 (stereo not given in full)	0.933	-0.259 (inactive)	-0.53 (inactive)	-0.975 (inactive)	2.63	2.24 (inactive)	-0.192	-0.526	-0.136	-0.0987	1.85	-0.131	0.844	-0.93 (inactive)	-0.655	-0.559	-0.366	-0.406	-0.863	1.17
O=C(NC1CC1)[C@@H]1c2ccccc2C(=O)N(C2Cc3ccccc3C2)[C@H]1c1ccc(CO)cc1	1.44	-0.0411 (inactive)	0.682 (inactive)	-0.514 (inactive)	3.1	0.628 (inactive)	-0.0441	0.976	0.722	-0.16	0.188	-0.053	0.438	0.199 (inactive)	0.467	1.3	0.473	0.53	0.951	0.338
COc1ccc(CCNC(=O)[C@@]2(C)c3ccccc3C(=O)N(c3ccc(C)cn3)[C@H]2c2ccc(CO)cc2)cc1	-0.0351	-1.39 (inactive)	-0.739 (inactive)	-1.17 (inactive)	-0.04	-0.121 (inactive)	0.0851	-0.704	-0.736	-0.247	-0.697	-0.0508	0.156	0.981 (inactive)	-1.2	-0.831	-1.03	-1.06	-0.905	0.453
CCCCCN1CC=CC23O[C@@H]4C=CCOC(=O)[C@@H]4[C@H]2C(=O)N(C(C)CO)[C@@H]3C1=O (stereo not given in full)	-0.508	-0.076 (inactive)	-0.226 (inactive)	0.0795 (inactive)	-0.952	0.266 (inactive)	-0.174	-1	-0.553	-0.296	1.4	-0.162	0.381	1.03 (inactive)	-0.571	-0.831	-1.44	-1.25	-0.693	-0.469
CO[C@H]1O[C@H](CO)[C@@H](OC(=O)Nc2ccc(Oc3ccccc3)cc2)[C@H](OC(=O)Nc2ccc3c(c2)OCO3)[C@@H]1OC(=O)Nc1ccc2c(c1)OCO2	1.53	2.21 (inactive)	1.22 (inactive)	8.57 (active)	3.04	1.36 (inactive)	0.237	0.866	1.07	0.367	1.38	0.337	0.478	-0.762 (inactive)	1.17	1.33	0.54	1.39	0.46	0.707
CCOC(=O)C[C@H]1[C@H](OC(=O)c2ccc(C(=O)c3ccccc3)cc2)[C@@H](NC(=O)c2ccccc2)c2cc(OCCCO)ccc2N1C(=O)c1ccccc1	0.844	-0.178 (inactive)	0.801 (inactive)	-0.536 (inactive)	1.72	-0.448 (inactive)	-0.0154	0.508	1.01	0.121	0.576	0.188	-0.0053	0.0733 (inactive)	0.656	0.0643	0.168	0.84	0.112	0.136
CCCCCCCCCCC(O)C1C=CC2C(=O)NC(=O)C2N1Nc1ccc(Cl)cc1Cl (stereo not given)	0.355	1.52 (inactive)	-0.451 (inactive)	0.309 (inactive)	1.8	-2.39 (inactive)	-0.0769	-0.729	0.102	-0.137	-0.856	-0.214	0.935	-0.723 (inactive)	-0.127	-0.535	-0.724	-0.88	-1.04	1.14
